# Test results published in PubChem BioAssay (Tox21).
# Records with an inconclusive call do not appear. A call without a number means that no potency is given here. The source made the active and inactive calls. Calls follow the shape of the full dose curve.
# Assay: qHTS assay to identify small molecule antagonists of the sonic hedgehog signaling (Shh) pathway (AID 1259369); also: nearly all actives have a fitted effect of over 45% in size
# Details: NIH/3T3 Gli1-Luc reporter, Shh antagonist, luminescence 24 h; series mostly up to 92.4 µM
# From the text: U.S. Tox21 Program National Center for Advancing Translational Sciences [NCATS] NIH Chemical Genomics Center [NCGC] U.S. Environmental Protection Agency [EPA] National Institutes of Environmental Health Sciences [NIEHS] National Toxicology Program [NTP] U.S. Food and Drug Administration [FDA] Tox21 Assay Overview: The sonic hedgehog (Shh) pathway is essential for normal embryonic development. Dysregulation of the Shh pathway can cause severe developmental defects in organs. Therefore chemicals that interfere with the pathway are potential developmental toxicants. A cell line designated 3T3Gli1-Luc (DMB/OARSA/CFSAN/FDA, Laurel, MD), a NIH/3T3 derived clone containing stably integrated Gli1-Luc reporter is used to detect chemical interference of the Shh pathway, by changes in the expression of the firefly Luc gene under the control of the Gli1 transcriptional response element. This cell line was used to screen Tox21 libraries for identifying and prioritizing the potential developmental toxicants that interfere Shh pathway. Conditioned medium-stimulated mode was used to screen for chemicals inhibiting Shh signaling.
# Tox21 Assay Protocol Summary: 3T3 Gli1-Luc cells were dispensed at 2,000 per well in 5uL of culture medium into white solid bottom 1536-well plates (Greiner Bio-One, Monroe, NC) using a Multidrop Combi (Thermo Scientific, Waltham, MA) dispenser. The assay plates were incubated at 37 C and 5% CO2 for 4hr, and then 23nL of compounds dissolved in DMSO and positive control were transferred using a Pintool station (Wako, San Diego, CA). The compound transfer was followed by the addition of 1ul conditioned medium or assay buffer using two separate tips of Flying Reagent Dispenser (FRD, Aurora Discovery, San Diego, CA). The assay plates were incubated at 37C and 5% CO2 for 24hr. For luciferase read, 4uL of Amplite Luciferase reporter gene assay reagent (AAT Bioquest, Inc. Sunnyvale, CA) was added to each well of the assay plates using FRD and incubated at room temperature for 30min. The luminescence signal was measured using a ViewLux plate reader (Perkin Elmer, Shelton, CT).
# Potency is read from the fitted curve at half-maximal effect.
row,Structure (SMILES),Potency
1,ClCC(Cl)Cl,inactive
2,CN1CCC(O)(c2ccc(F)cc2)C(C(=O)c2ccc(F)cc2)C1 (stereo not given),inactive
3,CNC(=O)O/N=C(\C)SC,inactive
4,COCC(=O)N(c1c(C)cccc1C)N1CCOC1=O,inactive
5,OCCBr,inactive
6,CCOP(=S)(OCC)Oc1nc(Cl)n(C(C)C)n1,inactive
7,c1cc2c(c(N3CCNCC3)c1)OCCO2,inactive
8,CCCSC(=O)Cl,inactive
9,O=C1CN=C(c2ccccc2)c2cc([N+](=O)[O-])ccc2N1,inactive
10,O=[N+]([O-])c1cc(Cl)c(Cl)c(Cl)c1,inactive
11,CC(C)NCC(O)c1ccc(N)c(C#N)c1 (stereo not given),inactive
12,Cc1cnc[nH]1,inactive
13,CNC(=O)Oc1ccc(N(C)C)c(C)c1,inactive
14,Fc1cc(Br)ccc1CBr,inactive
15,[O]=[Cd],inactive
16,CCN(CC)C(C)C(=O)c1ccccc1 (stereo not given),inactive
17,Cc1coc2c1CCC(C)C2 (stereo not given),inactive
18,COc1cccc(C(=O)NN(C(=O)c2cc(C)cc(C)c2)C(C)(C)C)c1C,inactive
19,O=[N+]([O-])c1cccc(O)c1,inactive
20,CC1=C(C(=O)Nc2ccccc2)S(=O)(=O)CCO1,3.06 µM (active)

row,Structure (SMILES),Potency
1,C=C(C)CN(CC)c1c([N+](=O)[O-])cc(C(F)(F)F)cc1[N+](=O)[O-],inactive
2,NC(=O)c1cc([N+](=O)[O-])cc([N+](=O)[O-])c1,inactive
3,CC1(C)C(=O)NC(=O)NC1=O,inactive
4,CCCCCCI,inactive
5,CCOP(=S)(Oc1cnc(C(C)(C)C)nc1)OC(C)C (stereo not given),inactive
6,CN1C(=S)CN=C(c2ccccc2)c2cc(Cl)ccc21,6.68 µM (active)
7,CCS(=O)(=O)CCSP(=O)(OC)OC,inactive
8,ClCC(Cl)(Cl)Cl,inactive
9,Clc1ccccc1N1CCNCC1,inactive
10,COc1cc(OC)nc(NC(=O)NS(=O)(=O)c2ncccc2OCC(F)(F)F)n1,inactive
11,O=P(O)(Oc1ccccc1)Oc1ccccc1,inactive
12,CC1CCC(=O)O1 (stereo not given),inactive
13,OCCSCSCCO,inactive
14,CNC(=O)Oc1cccc(C(C)C)c1,inactive
15,O=C1OC(=O)C2C1C1(Cl)C(Cl)=C(Cl)C2(Cl)C1(Cl)Cl (stereo not given),inactive
16,CCCSC(=O)N(CCC)CCC,inactive
17,NC(=S)C(N)=S,inactive
18,Cc1nc(N)nc(N)n1,inactive
19,CCCCOC(=O)c1ccccc1N,inactive
20,CCOP(=O)(N=C1SCCS1)OCC,inactive
